Results published in PubChem BioAssay.
The source made the active and inactive calls.

Experiments:
[1] = system: Plasmodium falciparum Sir2 (PF13_0152, Sir2A); assay: pfSir2 binders on small-molecule microarrays, primary screen, biochemical, small-molecule microarray, 635 nm fluorescence (AID 1098); conditions: small-molecule microarray binding, fluorescence 635 nm; higher = more signal;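 note: score merges spot fluorescence intensity with its signal-to-noise ratio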
[2] = small-molecule microarray binders of probe aDKK1, primary screen, biochemical, biotinylated probe, 635/667 nm fluorescence (AID 1099); conditions: higher = more signal;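 note: score merges 667nm spot fluorescence with signal to noise across triplicate slides; reference of the scale not given here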
[3] = small-molecule microarray binders of probe aCHRDL2, primary screen, biochemical, biotinylated probe, 635/667 nm fluorescence (AID 1100); conditions: higher = more signal
[4] = splicing luciferase reporter signal modulators, primary screen, spliceosome inhibition project, cell-based, HEK293, splice +/- reporter (AID 1101); conditions: luminescence, 24 h, higher = more signal, called active from +8 up or from −8 down;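 note: HEK293 cells carrying a splicing-competent luciferase reporter gene; test concentration not given here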
[5] = target: Fibroblast growth factor 10 (Homo sapiens) (UniProt O15520); assay: FGF10 binders on small-molecule microarrays, primary screen, biochemical, small-molecule microarray, 635 nm fluorescence (AID 1102); conditions: FGF10 binding, fluorescence 635 nm, higher = more signal
Chain of Fibroblast growth factor 10 (Homo sapiens) (O15520 whole entry, looked up): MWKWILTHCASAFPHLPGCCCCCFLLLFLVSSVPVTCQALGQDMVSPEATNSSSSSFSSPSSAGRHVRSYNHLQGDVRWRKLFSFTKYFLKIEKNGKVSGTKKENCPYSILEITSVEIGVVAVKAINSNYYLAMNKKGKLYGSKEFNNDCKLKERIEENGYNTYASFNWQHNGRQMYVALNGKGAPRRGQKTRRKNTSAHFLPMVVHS

[6] = system: glycogen synthase kinase-3 (GSK3A per assay name; protocol says GSK3B); assay: GSK3 binders on small-molecule microarrays, primary screen, biochemical, small-molecule microarray, 635 nm fluorescence, GSK3A (AID 1103); conditions: small-molecule microarray binding, fluorescence 635 nm; higher = more signal; note: the record names both GSK3A and GSK3B
[7] = target: Epidermal growth factor receptor (Homo sapiens) (UniProt P00533); assay: EGFR binders on small-molecule microarrays, primary screen, biochemical, small-molecule microarray, 635 nm fluorescence (AID 1104); conditions: EGFR binding, higher = more signal;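 note: score merges 667 nm emission intensity with spot signal to noise over triplicate slides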
Chain of Epidermal growth factor receptor (Homo sapiens) (P00533 whole entry, looked up): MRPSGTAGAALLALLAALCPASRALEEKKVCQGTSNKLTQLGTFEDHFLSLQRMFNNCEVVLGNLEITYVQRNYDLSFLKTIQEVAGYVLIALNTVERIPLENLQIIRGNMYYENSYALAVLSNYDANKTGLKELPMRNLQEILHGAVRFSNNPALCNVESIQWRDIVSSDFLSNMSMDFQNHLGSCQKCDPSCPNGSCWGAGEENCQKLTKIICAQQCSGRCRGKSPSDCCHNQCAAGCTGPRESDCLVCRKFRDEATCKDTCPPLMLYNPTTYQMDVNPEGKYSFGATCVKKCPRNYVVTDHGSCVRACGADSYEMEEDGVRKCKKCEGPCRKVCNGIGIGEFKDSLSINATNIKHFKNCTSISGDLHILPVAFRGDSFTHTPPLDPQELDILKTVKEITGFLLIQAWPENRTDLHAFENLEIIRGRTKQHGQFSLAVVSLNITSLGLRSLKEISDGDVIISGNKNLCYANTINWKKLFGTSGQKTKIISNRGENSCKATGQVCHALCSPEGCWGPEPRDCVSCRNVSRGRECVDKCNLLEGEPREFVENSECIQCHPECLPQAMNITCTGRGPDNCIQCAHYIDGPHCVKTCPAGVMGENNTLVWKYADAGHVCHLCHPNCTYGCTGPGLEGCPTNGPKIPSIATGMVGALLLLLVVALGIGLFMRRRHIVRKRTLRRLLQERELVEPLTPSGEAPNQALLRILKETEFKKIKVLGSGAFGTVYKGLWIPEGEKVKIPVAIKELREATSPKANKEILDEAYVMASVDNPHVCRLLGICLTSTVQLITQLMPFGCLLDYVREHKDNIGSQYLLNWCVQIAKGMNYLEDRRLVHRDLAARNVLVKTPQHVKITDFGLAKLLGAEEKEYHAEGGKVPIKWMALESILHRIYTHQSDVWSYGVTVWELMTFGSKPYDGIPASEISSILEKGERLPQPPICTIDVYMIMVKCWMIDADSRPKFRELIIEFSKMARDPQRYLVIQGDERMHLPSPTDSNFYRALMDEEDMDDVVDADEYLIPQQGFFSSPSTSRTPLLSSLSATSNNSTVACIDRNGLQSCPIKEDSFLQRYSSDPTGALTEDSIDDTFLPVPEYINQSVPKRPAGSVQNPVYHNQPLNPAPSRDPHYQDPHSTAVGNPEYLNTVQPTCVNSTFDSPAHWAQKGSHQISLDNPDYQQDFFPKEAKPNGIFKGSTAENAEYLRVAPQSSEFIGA

[8] = target: Follistatin-related protein 3 (Homo sapiens) (UniProt O95633); assay: FSTL3 binders on small-molecule microarrays, primary screen, biochemical, small-molecule microarray, 635 nm fluorescence (AID 1105); conditions: FSTL3 binding, higher = more signal;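 note: score merges emission near 667 nm and signal to noise per printed spot across three slides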
Chain of Follistatin-related protein 3 (Homo sapiens) (O95633 whole entry, looked up): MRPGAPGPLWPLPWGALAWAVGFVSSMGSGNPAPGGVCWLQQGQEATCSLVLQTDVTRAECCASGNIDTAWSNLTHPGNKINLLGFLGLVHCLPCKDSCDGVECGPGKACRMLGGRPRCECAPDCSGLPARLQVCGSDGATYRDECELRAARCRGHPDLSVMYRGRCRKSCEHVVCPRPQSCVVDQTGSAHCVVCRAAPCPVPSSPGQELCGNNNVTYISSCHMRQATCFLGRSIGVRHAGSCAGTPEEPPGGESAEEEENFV

[9] = target: Dickkopf-related protein 1 (Homo sapiens) (UniProt O94907); assay: DKK1 binders on small-molecule microarrays, primary screen, biochemical, small-molecule microarray, 635 nm fluorescence scan (AID 1106); conditions: DKK1 binding, higher = more signal;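 note: score merges emission near 667 nm with signal to noise over three replicate slides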
Chain of Dickkopf-related protein 1 (Homo sapiens) (O94907 whole entry, looked up): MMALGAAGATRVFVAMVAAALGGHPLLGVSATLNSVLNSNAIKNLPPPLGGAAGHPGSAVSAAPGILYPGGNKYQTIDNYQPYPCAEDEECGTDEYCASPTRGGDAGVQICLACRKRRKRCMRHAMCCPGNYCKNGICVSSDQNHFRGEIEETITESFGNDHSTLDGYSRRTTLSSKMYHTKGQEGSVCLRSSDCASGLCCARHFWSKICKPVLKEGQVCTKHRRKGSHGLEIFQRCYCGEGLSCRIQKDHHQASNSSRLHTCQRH

[10] = system: Inhibin beta A chain (activin A); assay: INHBA (activin A) binders on microarrays, primary screen, biochemical, small-molecule microarray, 635 nm fluorescence scan (AID 1107); conditions: small-molecule microarray binding, higher = more signal;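 note: mouse activin A protein probed at 4.33 µg/mL on printed slides; score merges bound-protein fluorescence near 667 nm with spot signal-to-noise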

| Structure (SMILES) | composite z-score [1] | composite z-score [2] | composite z-score [3] | z-score [4] | composite z-score [5] | composite z-score [6] | composite z-score [7] | composite z-score [8] | composite z-score [9] | composite z-score [10] |
| --- | --- | --- | --- | --- | --- | --- | --- | --- | --- | --- |
| O=C(NCCN1CCOCC1)[C@@H]1c2ccccc2C(=O)N(CC23CC4CC(CC(C4)C2)C3)[C@H]1c1ccc(CO)cc1 | 1.13 | 0.253 | 0.789 | 0.507 (inactive) | 1.33 | 1.32 | 0.634 | 1.21 | 0.0037 | 0.471 |
| C[C@]12C(=O)N(CCO)[C@@H]3C(=O)N(c4ccc(Cl)cc4)CC=CC31O[C@@H]1/C=C\CCCOC(=O)C12 (stereo not given in full) | -0.617 | -0.128 | 0.776 | 0.178 (inactive) | -1.04 | -1.31 | -1.51 | -1.03 | -1.53 | 0.847 |
| Cc1ccc(S[C@]2(C(=O)NC3CC3)CC(=O)N(C3Cc4ccccc4C3)[C@@H]2c2ccc(CO)cc2I)cc1 | 0.911 | 0.379 | 0.524 | -1.38 (inactive) | -0.745 | -0.641 | -1.62 | -1.11 | -0.826 | 0.771 |
| CCCCN1CC=CC23O[C@@H]4C=CCCOC(=O)C4[C@H]2C(=O)N(CCO)[C@@H]3C1=O (stereo not given in full) | -1.33 | -0.364 | 0.297 | 0.244 (inactive) | 0.107 | -0.248 | -1.19 | -0.838 | -0.587 | 0.0542 |
| COc1ccc([Si](C)(C)[C@H]2[C@H](CC(=O)N(CCO)Cc3ccccc3)O[C@@]3(C(=O)N(Cc4cccc(N5CCCCC5=O)c4)c4ccccc43)[C@@H]2C)cc1 | 0.535 | -0.147 | -0.13 | -2.32 (inactive) | 0.114 | -0.0519 | -0.0805 | 0.436 | 0.327 | 0.167 |
| C=CCNC(=O)[C@H]1[C@@H]2C(=O)O[C@@H](c3ccccc3)[C@@H](c3ccccc3)N2[C@@H](c2ccc(OCCO)cc2)[C@]12C(=O)Nc1ccc(C#Cc3ccc(OC)cc3)cc12 | 1.34 | 0.626 | 0.632 | -0.258 (inactive) | 1.23 | 1.33 | 0.486 | 1.17 | 0.736 | -0.274 |
| C=CCN1C(=O)[C@]2(O[C@H](CCO)[C@@H]([Si](C)(C)c3ccc(OC)cc3)[C@@H]2C)c2cc(N3C(=O)c4ccccc4Oc4ccccc43)ccc21 | 1.16 | -0.252 | 0.117 | -1.38 (inactive) | 0.402 | 0.209 | 0.0038 | 0.255 | 0.107 | 0.206 |
| O=C1c2ccccc2[C@](Cc2ccccc2I)(C(=O)NCCN2CCOCC2)[C@H](c2ccc(CO)cc2)N1Cc1ccccc1C(F)(F)F | 0.655 | -0.0516 | 0.358 | -0.0322 (inactive) | 0.275 | 0.484 | -0.288 | 0.276 | -0.419 | 0.734 |
| C#CCN(C(=O)OC(C)(C)C)[C@H](CO)c1ccccc1 | -0.223 | -0.331 | -0.601 | 0.234 (inactive) | 0.286 | 0.419 | 0.258 | -0.0195 | 0.226 | -0.415 |
| COc1cc(CO)cc(I)c1O[C@H]1C=C(C(=O)NCCO)C[C@@H](N(CCN2CCOCC2)C(=O)C2CCCO2)[C@@H]1O (stereo not given in full) | 0.226 | -0.309 | -0.521 | 0.0133 (inactive) | 0.322 | 0.507 | 0.488 | 0.152 | 0.516 | 0.356 |
| CC[C@H]1C2=C3C(CC[C@H]4C(OCc5ccc(F)cc5C(F)(F)F)OC[C@](C)([C@@H]34)N(C(=O)OC(C)(C)C)C2)C(COC(C)=O)C1COC(C)=O (stereo not given in full) | 0.386 | 0.62 | 0.971 | -0.695 (inactive) | 0.402 | 0.665 | -0.379 | 0.418 | -0.583 | 0.691 |
| COC(=O)[C@@]1(Cc2ccc(OC)cc2)[C@@H]2[C@@H](CC(=O)[C@H]2CC(=O)C(=O)N(C)C)CN1C(=O)c1ccccc1 | 0.625 | 1.64 | 1.49 | -1.53 (inactive) | 1.27 | 1.18 | 0.638 | 1.17 | -0.458 | 0.18 |
| COCCCNC(=O)[C@@]1(Cc2ccccc2I)c2ccccc2C(=O)N(Cc2ccccc2C(F)(F)F)[C@H]1c1ccc(CO)cc1 | 0.228 | 0.201 | 0.883 | 0.544 (inactive) | 0.0125 | -0.559 | -1.71 | -0.961 | -1.68 | -0.601 |
| COC(=O)[C@@]1(Cc2ccc(F)cc2)[C@H]2c3cc(C(=O)N(C)C)n(Cc4ccc(C(F)(F)F)nc4)c3C[C@H]2CN1C(=O)c1ccccc1 | 1.12 | -0.154 | -0.252 | -0.622 (inactive) | 0.776 | 1.36 | 0.389 | 1.42 | 0.638 | 0.876 |
| COc1ccc([Si](C)(C)[C@H]2[C@H](CC(=O)N3CCC[C@H]3CO)O[C@@]3(C(=O)N(C)c4c(Br)cc(C)cc43)[C@@H]2C)cc1 | 1.91 | 0.94 | 0.244 | 0.00593 (inactive) | 1.5 | 1.32 | 0.775 | 1.16 | 1.08 | 1.34 |
| C=C(COC)C(=O)CC[C@@H](OC(=O)c1ccccc1-c1ccccc1C(=O)O)c1ccccc1OCCO | 0.664 | -0.0934 | 0.0182 | -0.14 (inactive) | 1.65 | 0.293 | -0.0099 | 0.474 | 0.902 | 1.34 |
| C=CCNC(=O)[C@@H]1[C@H]2C(=O)O[C@H](c3ccccc3)[C@H](c3ccccc3)N2[C@H](c2ccc(O)cc2)[C@@]12C(=O)Nc1ccc(C#CC3=CCCCC3)cc12 | 1.6 | 0.582 | -0.228 | -0.258 (inactive) | 1.24 | 0.887 | 0.494 | 0.79 | 0.626 | 0.406 |
| CC(C)C[C@@H]1NC(=O)[C@@H]2C[C@H](C(=O)NCCCCCNC(=O)CS)[C@H](c3ccc(O)cc3)N2C1=O | 1.67 | -0.1 | -0.03 | -3.37 (inactive) | -0.113 | -0.0192 | 0.135 | 0.286 | 0.353 | -0.111 |
| OCCCc1cc[n+](Cc2cc3c(cc2Br)OCO3)cc1 | -0.837 | -0.0013 | 0.706 | 0.341 (inactive) | -0.741 | -1.84 | -1.15 | -0.725 | -0.625 | 0.783 |
| COc1ccc(C(=O)Nc2ccc(CN3C(=O)[C@]4(O[C@H](CC(=O)N(CCO)Cc5ccccc5)[C@@H]([Si](C)(C)c5ccc(OC)cc5)[C@@H]4C)c4ccccc43)cc2)cc1 | 1.11 | -0.0522 | -0.338 | -1.88 (inactive) | 1.34 | 0.956 | 0.918 | 1.34 | 1.1 | 0.842 |
| CCCCC(=C=CC[C@H](O)c1cccc(OCCO)c1)C[C@H](O)c1cc(Cl)cc(Cl)c1O | 1.28 | -0.152 | -0.214 | -0.109 (inactive) | 1.27 | 0.25 | -0.443 | 0.544 | 0.0244 | 0.295 |
| COc1cccc(C)c1NC(=O)O[C@H]1[C@H](OC(=O)Nc2ccccc2-c2ccccc2)[C@@H](OC(=O)Nc2ccccc2-c2ccccc2)[C@@H](OC)O[C@@H]1CO | 1.3 | 0.629 | 0.573 | 0.152 (inactive) | 1.4 | 1.1 | 0.316 | 1.43 | 0.244 | 0.601 |
| COCCOC(=O)N1C(=O)[C@@]2(c3cc(C#CCC(C(=O)OC)C(=O)OC)ccc31)[C@H](C(=O)N1CCc3cc(OC)c(OC)cc3C1)[C@H]1C(=O)O[C@H](c3ccccc3)[C@H](c3ccccc3)N1[C@@H]2c1ccccc1OCCO | 0.496 | -0.381 | -0.162 | -0.606 (inactive) | 1.18 | 1.31 | 1.01 | 1.38 | 1.19 | 1.02 |
| CCc1cccc(NC(=O)O[C@H]2[C@H](OC(=O)Nc3ccccc3-c3ccccc3)[C@H](OC(=O)Nc3ccccc3-c3ccccc3)[C@@H](OC)O[C@@H]2CO)c1 | 0.477 | 0.632 | 0.444 | 1.93 (inactive) | 1.45 | 1.34 | 0.851 | 1.31 | 0.635 | 0.838 |
| COc1ccc([Si](C)(C)[C@@H]2[C@@H](CC(=O)N3Cc4ccccc4C[C@H]3CO)O[C@]3(C(=O)N(Cc4ccc(I)cc4)c4ccccc43)[C@H]2C)cc1 | 0.458 | -0.128 | -0.357 | -1.36 (inactive) | 1.12 | 0.66 | 1.22 | 1.36 | 1.45 | 1.52 |
| CC1CC/C=C\[C@H]2OC34C=CCN(CCN5CCOCC5)C(=O)[C@H]3N(C(CO)C(C)C)C(=O)[C@@H]4C2C(=O)O1 (stereo not given in full) | 1.5 | -0.155 | 0.0473 | -0.192 (inactive) | -0.268 | 0.169 | -0.31 | -0.239 | -0.112 | 1.17 |
| CC(C)(C)OC(=O)N1[C@@H](C=C(Br)Br)COC1(C)C | 0.395 | -0.16 | -0.282 | 0.104 (inactive) | 0.382 | 0.901 | 0.614 | 0.164 | 0.393 | 0.29 |
| O=C1NC(=O)C2C1C=CC(C(O)c1ccc(F)cc1)N2Nc1ccc(Cl)cc1Cl (stereo not given) | -0.315 | 0.96 | 1.12 | 1.65 (inactive) | 0.327 | -0.923 | -0.416 | -0.194 | -0.459 | 0.924 |
